This is an account of results in PubChem BioAssay (Tox21).

The target of assay [1] is Progesterone receptor (Homo sapiens) (UniProt P06401). Nature of the assay: qHTS assay to identify small molecule agonists of the progesterone receptor (PR) signaling pathway (AID 1346784; calls by dose curve; also: nearly all actives have a fitted effect of over 30% in size). The essentials:
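PR-UAS-bla HEK 293T cells (beta-lactamase reporter under UAS) in 2% charcoal-stripped FBS, dosed with 23 nL compound after 6 hr, incubated 16hr at 37C. LiveBLAzer B/G FRET substrate added, fluorescence read after 2 hours.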
A general note: Quantitative high-throughput screening tests each substance at several concentrations.

Assay [2] shares this target. The assay can be described thus: qHTS assay to identify small molecule antagonists of the progesterone receptor (PR) signaling pathway (AID 1346795; active = well fitted inhibition curve with a large enough effect in the signal ratio in the repeat runs, not every such curve was filed as active; the % refers to the signal ratio). The essentials: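 PR-UAS-bla HEK293T cells with beta-lactamase reporter under UAS control, in 2% charcoal-stripped FBS, treated with compounds plus 1 nM promegestone (R5020, final) for 16 hr at 37C. Read-out: FRET beta-lactamase substrate fluorescence after 2 hr at room temperature.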

Assay [3] in a line: qHTS assay to identify small molecule antagonists of the progesterone receptor (PR) signaling pathway - cell viability counter screen (AID 1346798). Also: series mostly up to about 92 µM; nearly all actives have a fitted effect of over 50% in size. The gist of the method: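 PR-UAS-bla HEK293T cells, 3,000/well in 2% charcoal-stripped FBS medium, dosed with compounds plus R5020 agonist and incubated 16 h at 37C. Viability then measured in the same wells by CellTiter-Glo luminescence after 30 min at RT.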

Assay [4] in a line: qHTS assay to identify small molecule agonists of the progesterone receptor (PR) signaling pathway - cell viability counter screen (AID 1346799; calls by dose curve; also: nearly all actives have a fitted effect of over 45% in size). The essentials:
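Counter screen in the PR-UAS-bla HEK293T wells (2% charcoal-stripped FBS, 16 h compound exposure at 37 C) after the bla read. CellTiter-Glo added, 30 min at room temperature, luminescence read as cell viability.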

Assay [5] can be described thus: qHTS assay to identify small molecule antagonists of the TGF-beta/Smad signaling pathway - cell viability counter screen (AID 1346824). Also: nearly all actives have a fitted effect of over 50% in size. The essentials: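 Cytotoxicity counter-screen run in the same wells as the beta-lactamase Smad reporter read: CellTiter-Glo luminescence after 30 min at room temperature. HEK 293T SBE-bla cells had 5 hr compound exposure at 37 C with TGF-beta1 (0.25 ng/mL stock).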

The nature of assay [6]: qHTS assay to identify small molecule agonists of the TGF-beta/Smad signaling pathway - cell viability counter screen (AID 1346829). Also: top concentration of the series differs between compounds; nearly all actives have a fitted effect of over 45% in size. The essentials: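 Same-well cytotoxicity: CellTiter-Glo added after the 2 hr room-temperature beta-lactamase substrate step, luminescence measured 30 min later; cells had 5 hr of compound at 37 C.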
Assay [7] can be described thus: qHTS assay to identify small molecule agonists of the TGF-beta/Smad signaling pathway (AID 1346859; active = well fitted activation curve with a large enough effect in the signal ratio in the repeat runs, not every such curve was filed as active; the % refers to the signal ratio; also: series mostly up to about 77 µM). The gist of the method:
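SBE-bla HEK293T cells plated overnight, then compound exposure for 5 h at 37 C. Beta-lactamase reporter read with LiveBLAzer B/G FRET substrate after 2 h at room temperature, fluorescence at 405 nm excitation, 460/530 nm emission.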

The target in assay [8] is Thyrotropin-releasing hormone receptor (Homo sapiens) (UniProt P34981). Nature of the assay: qHTS assay to identify small molecule antagonists of the thyrotropin-releasing hormone receptor (TRHR) signaling pathway (AID 1346877; active = well fitted inhibition curve with a large enough effect in the repeat runs, not every such curve was filed as active; also: series mostly up to about 51 µM). The essentials: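 Antagonism is measured as suppression of the calcium response to 1 nM TRH in TRHR-HEK293 cells that have been dye-loaded for 2 h at 37 °C after overnight plating. Each compound is tested at 15 concentrations in triplicate.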
Chain of Thyrotropin-releasing hormone receptor (Homo sapiens) (P34981 whole entry, looked up): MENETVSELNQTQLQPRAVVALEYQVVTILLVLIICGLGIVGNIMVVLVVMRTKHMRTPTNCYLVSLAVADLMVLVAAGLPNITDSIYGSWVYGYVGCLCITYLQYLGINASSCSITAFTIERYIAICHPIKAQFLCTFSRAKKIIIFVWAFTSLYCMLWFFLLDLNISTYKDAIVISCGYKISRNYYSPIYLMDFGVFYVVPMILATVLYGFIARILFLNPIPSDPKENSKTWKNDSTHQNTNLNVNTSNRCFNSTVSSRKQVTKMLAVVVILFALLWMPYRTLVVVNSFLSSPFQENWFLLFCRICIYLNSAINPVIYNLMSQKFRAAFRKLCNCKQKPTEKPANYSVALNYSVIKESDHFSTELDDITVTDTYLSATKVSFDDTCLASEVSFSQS

Assay [9] shares this target. Nature of the assay: qHTS assay to identify small molecule agonists of the thyrotropin-releasing hormone receptor (TRHR) signaling pathway (AID 1346891; calls by dose curve; also: series mostly up to about 58 µM). The gist of the method: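 HEK293 cells expressing TRHR plated 18 h at 37 C/5% CO2, calcium dye-loaded 2 h at 37 C, then compound added (agonist mode); kinetic calcium fluorescence read 3 min at 1 s intervals; 15 concentrations in triplicate.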

Assay [10] can be described thus: Caspase-3/7 induction in HepG2 cells by small molecules, qHTS assay (AID 1346978). Also: nearly all actives have a fitted effect of over 15% in size. Also: potency is read from the fitted curve at half-maximal effect. The gist of the method:
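Caspase-3/7 induction was measured by Caspase-Glo 3/7 luminescence (30 min, room temperature) after a 17 hr compound exposure of wild-type HepG2 cells seeded at 2,000 per well and pre-incubated 5 hr.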

Assay [11] can be described thus: Caspase-3/7 induction in CHO-K1 cells by small molecules, qHTS cell viability counter screen (AID 1346979). Also: nearly all actives have a fitted effect of over 35% in size. Also: potency is read from the fitted curve at half-maximal effect. The essentials:
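Wild-type CHO-K1 cells (1,500/well) treated with compound after 5 h plating; after 16 h at 37C, viability read as CellTiter-Fluor fluorescence following 1 h reagent incubation, in the same wells as the caspase read.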

Assay [12] can be described thus: Caspase-3/7 induction in CHO-K1 cells by small molecules, qHTS assay (AID 1346980). Also: nearly all actives have a fitted effect of over 15% in size. The gist of the method:
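Luminescent Caspase-Glo 3/7 read (30min, room temperature) quantified apoptosis induction. Cells were wild-type CHO-K1, treated with compound for 17hr at 37 C and 5% CO2.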

The nature of assay [13]: Caspase-3/7 induction in HepG2 cells by small molecules, qHTS cell viability counter screen (AID 1346981). Also: series mostly up to about 92 µM; nearly all actives have a fitted effect of over 30% in size. The essentials: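 Cell viability is measured as a cytotoxicity counter screen alongside the Caspase-Glo 3/7 readout in identical wells. Wild-type HepG2 cells are treated with test compounds for 16 hr at 37 C before CellTiter-Fluor addition and a 1-hr incubation.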

The target in assay [14] is Nuclear receptor subfamily 1 group I member 2 (Homo sapiens) (UniProt O75469). The assay can be described thus: Human pregnane X receptor (PXR) small molecule agonists, qHTS assay (AID 1346982). Also: nearly all actives have a fitted effect of over 35% in size. Also: potency is read from the fitted curve at half-maximal effect. The essentials:
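Cells: HepG2 stably carrying PXR-Luc. Medium held 5% charcoal-stripped FBS. Compounds in DMSO added after 5 hr plating, incubated 24 hr, then luminescence quantified with ONE-Glo.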

The target in assay [15] is Cytochrome P450 2D6 (Homo sapiens) (UniProt P10635). Nature of the assay: Cytochrome P450 Family 2 Subfamily D Member 6 (CYP2D6) small molecule antagonists: luciferase reporter qHTS assay (AID 1671196). Also: nearly all actives have a fitted effect of over 50% in size. Also: potency is read from the fitted curve at half-maximal effect. The gist of the method:
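Enzyme and proluciferin substrate were first combined with test chemical for 10 min at room temperature. Adding NADPH regeneration solution started a 1 h reaction, stopped with luciferin detection reagent and read by luminescence 20 min later.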
Background: In a reporter assay the amount or activity of a reporter protein is the signal.

Assay [16] deals with Cytochrome P450 2C19 (Homo sapiens) (UniProt P33261). Nature of the assay: Cytochrome P450 Family 2 Subfamily C Member 19 (CYP2C19) small molecule antagonists: luciferase reporter qHTS assay (AID 1671197). Also: nearly all actives have a fitted effect of over 65% in size. Also: potency is read from the fitted curve at half-maximal effect. The essentials: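 Quantitative high-throughput screen of the Tox21 library using CYP2C19 with proluciferin substrate. Reaction: NADPH regeneration, 37C, 1 h, after 10 min compound preincubation at room temperature. Readout: luminescence.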
Chain of Cytochrome P450 2C19 (Homo sapiens) (P33261 whole entry, looked up): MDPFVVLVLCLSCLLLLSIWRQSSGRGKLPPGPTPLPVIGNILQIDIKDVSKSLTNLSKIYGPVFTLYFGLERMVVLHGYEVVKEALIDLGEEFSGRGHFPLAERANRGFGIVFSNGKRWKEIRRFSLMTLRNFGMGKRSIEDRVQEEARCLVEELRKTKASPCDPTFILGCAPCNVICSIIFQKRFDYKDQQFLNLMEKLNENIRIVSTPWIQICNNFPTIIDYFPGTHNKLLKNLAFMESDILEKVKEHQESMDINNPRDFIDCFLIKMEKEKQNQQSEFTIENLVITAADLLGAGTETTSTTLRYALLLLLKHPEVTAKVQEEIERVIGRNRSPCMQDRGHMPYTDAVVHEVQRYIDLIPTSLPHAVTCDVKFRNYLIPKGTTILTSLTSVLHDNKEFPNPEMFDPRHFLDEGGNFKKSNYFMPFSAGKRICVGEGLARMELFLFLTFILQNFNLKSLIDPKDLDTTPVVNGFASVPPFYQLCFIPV

The nature of assay [17]: Human pregnane X receptor (PXR) small molecule agonists, qHTS cell viability counter screen (AID 1346977). Also: nearly all actives have a fitted effect of over 50% in size. Also: potency is read from the fitted curve at half-maximal effect. The essentials:
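PXR-Luc HepG2 cells (2,000/well, 5% charcoal-stripped FBS) preincubated 5 hr, then exposed to compounds 24 hr at 37 C. Viability read in the same wells by CellTiter-Fluor fluorescence, reagent added at 23 hr, 1 hr incubation.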

The target of assay [18] is Nuclear receptor subfamily 1 group I member 2 (Rattus norvegicus) (UniProt Q9R1A7). Nature of the assay: Rat pregnane X receptor (rPXR) activation by small molecules, qHTS assay (AID 1346983). Also: nearly all actives have a fitted effect of over 20% in size. Particulars: rPXR luciferase reporter cells, One-Glo luminescence, 24 h; stronger effect = higher value. The essentials:
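Luminescent readout (One-Glo luciferase, 30 min room temperature) followed 24 hr compound treatment at 37 C of rPXR cells plated 2,000 per well and preincubated 5hr; qHTS format with compounds delivered in DMSO.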

For assay [19], the target named is Nuclear receptor subfamily 1 group I member 2 (Homo sapiens) (UniProt O75469). The assay can be described thus: CYP3A4 induction through human pregnane X receptor (PXR) by small molecules, qHTS assay (AID 1346984). Also: nearly all actives have a fitted effect of over 40% in size. The gist of the method:
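Quantitative HTS in DPX-2 cells, i.e. HepG2 transfected with PXR response element and CYP3A4-promoter luciferase. Compounds in DMSO incubated 24hr at 37C; then P450-Glo CYP3A4 substrate, 3uM final, 3hr; One-Glo luminescence.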

Assay [20] has the same target. Nature of the assay: Human pregnane X receptor (PXR) activation by small molecules, qHTS assay (AID 1346985). Also: nearly all actives have a fitted effect of over 40% in size. The essentials: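 DPX-2 cells (HepG2 co-transfected with a PXR response element and a CYP3A4-promoter luciferase construct) were seeded at 2,000 per well, rested 5 hr at 37C, then exposed to DMSO-dissolved compounds for 24 hr. Activation was read as luciferase luminescence.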

Values joined by “and” are separate entries in the source; they are usually repeats but may differ in a detail not shown here. Equal entries are not always repeated. Records with an inconclusive call do not appear. Some structures have more than one record in an assay (separate samples or runs), and their calls can disagree. Active and inactive are the calls of the source. Unless noted, calls follow the shape of the dose curve; as a rule, active = well fitted curve in the direction sought with a large enough effect in the repeat runs; inconclusive = weak or mixed curves; inactive = no such curve, though single readings can be large; an effect the other way counts as inactive or inconclusive.
% is scaled to controls: 0 for no effect and ±100 for the full control effect.

Chain of Cytochrome P450 2D6 (Homo sapiens) (P10635 whole entry, looked up): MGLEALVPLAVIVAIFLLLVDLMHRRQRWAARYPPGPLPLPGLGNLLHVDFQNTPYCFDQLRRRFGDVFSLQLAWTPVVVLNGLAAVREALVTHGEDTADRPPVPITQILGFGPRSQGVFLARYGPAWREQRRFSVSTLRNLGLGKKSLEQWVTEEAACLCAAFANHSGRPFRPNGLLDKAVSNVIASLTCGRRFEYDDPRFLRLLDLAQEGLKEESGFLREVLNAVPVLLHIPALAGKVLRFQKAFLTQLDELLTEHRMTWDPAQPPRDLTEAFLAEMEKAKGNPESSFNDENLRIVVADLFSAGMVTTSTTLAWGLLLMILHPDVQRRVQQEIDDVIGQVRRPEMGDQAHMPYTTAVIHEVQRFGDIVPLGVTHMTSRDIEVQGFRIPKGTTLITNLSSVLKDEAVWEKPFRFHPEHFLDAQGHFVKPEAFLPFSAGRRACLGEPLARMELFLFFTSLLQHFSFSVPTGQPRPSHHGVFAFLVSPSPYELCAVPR
Chain of Nuclear receptor subfamily 1 group I member 2 (Homo sapiens) (O75469 whole entry, looked up): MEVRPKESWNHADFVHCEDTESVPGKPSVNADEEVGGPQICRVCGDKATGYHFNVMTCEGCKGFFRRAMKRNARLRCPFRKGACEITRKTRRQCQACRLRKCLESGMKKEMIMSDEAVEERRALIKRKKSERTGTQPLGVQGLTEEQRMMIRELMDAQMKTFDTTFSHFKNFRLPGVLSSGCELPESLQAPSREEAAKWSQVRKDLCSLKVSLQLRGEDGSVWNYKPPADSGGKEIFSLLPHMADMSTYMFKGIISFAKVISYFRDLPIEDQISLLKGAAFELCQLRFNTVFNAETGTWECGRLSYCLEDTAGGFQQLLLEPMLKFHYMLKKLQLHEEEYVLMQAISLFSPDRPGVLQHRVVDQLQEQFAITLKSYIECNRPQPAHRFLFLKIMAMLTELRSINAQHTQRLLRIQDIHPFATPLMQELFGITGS
Chain of Progesterone receptor (Homo sapiens) (P06401 whole entry, looked up): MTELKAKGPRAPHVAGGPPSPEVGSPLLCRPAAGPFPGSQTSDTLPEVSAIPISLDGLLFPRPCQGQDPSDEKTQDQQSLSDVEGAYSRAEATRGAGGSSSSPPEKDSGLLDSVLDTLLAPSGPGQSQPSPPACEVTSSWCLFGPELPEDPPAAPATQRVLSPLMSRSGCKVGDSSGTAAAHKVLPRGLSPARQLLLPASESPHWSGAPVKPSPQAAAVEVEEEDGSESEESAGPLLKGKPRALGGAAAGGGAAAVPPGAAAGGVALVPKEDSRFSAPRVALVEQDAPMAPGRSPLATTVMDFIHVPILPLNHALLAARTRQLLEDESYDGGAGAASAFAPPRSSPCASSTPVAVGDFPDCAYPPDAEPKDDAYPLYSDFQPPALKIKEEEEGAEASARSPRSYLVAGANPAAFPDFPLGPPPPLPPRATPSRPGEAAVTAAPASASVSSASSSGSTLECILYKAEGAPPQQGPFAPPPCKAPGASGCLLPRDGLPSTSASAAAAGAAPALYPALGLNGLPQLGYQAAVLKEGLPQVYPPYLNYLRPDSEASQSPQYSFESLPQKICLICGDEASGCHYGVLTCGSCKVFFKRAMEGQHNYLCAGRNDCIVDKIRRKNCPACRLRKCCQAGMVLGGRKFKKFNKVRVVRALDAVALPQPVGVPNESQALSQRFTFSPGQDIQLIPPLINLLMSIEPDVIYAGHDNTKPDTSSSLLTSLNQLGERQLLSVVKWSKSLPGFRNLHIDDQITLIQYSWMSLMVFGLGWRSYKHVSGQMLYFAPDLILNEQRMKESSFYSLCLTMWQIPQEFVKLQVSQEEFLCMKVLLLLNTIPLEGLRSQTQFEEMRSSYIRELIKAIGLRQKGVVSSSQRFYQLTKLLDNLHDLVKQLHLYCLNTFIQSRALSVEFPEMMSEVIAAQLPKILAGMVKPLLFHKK
Chain of Nuclear receptor subfamily 1 group I member 2 (Rattus norvegicus) (Q9R1A7 whole entry, looked up): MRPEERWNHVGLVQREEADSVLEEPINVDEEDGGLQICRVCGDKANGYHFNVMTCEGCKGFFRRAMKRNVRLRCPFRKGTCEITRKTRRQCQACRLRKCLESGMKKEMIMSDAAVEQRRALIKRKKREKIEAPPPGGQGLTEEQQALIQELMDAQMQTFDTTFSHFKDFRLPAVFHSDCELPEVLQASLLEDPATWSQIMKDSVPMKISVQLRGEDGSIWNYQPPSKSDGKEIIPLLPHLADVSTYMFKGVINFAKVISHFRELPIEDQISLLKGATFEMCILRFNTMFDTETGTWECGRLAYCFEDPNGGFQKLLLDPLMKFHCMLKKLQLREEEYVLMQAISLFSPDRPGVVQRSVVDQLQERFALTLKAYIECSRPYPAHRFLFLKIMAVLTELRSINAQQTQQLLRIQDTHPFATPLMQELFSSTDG

For the compound `Cc1cc(C)c(O)c(C)c1`, the Potency result in [1], in assay [2], in [3], in assay [4], in [5] and in assay [6] was “inactive” in each case. The Potency result in assay [7], in assay [8], in assay [10], in assay [12], in assay [13] and in [15] was “inactive” in each case. The compound was classed as inactive in [9]. Moreover, the Potency in assay [11] is 48.6 µM (active) and inactive; in assay [14] it was 30.6 µM (active) and inactive; in assay [16], 71 µM (active).

Turning to `CC(=O)OCc1ccc2c(c1)OCO2`, the Potency result in [1], in assay [2], in [3], in [4], in assay [5] and in [6] was “inactive” each time. The Potency entry in [7], in [8], in assay [10], in [11], in assay [12] and in assay [13] was “inactive” in each case. Further, the Potency entry in assay [14] and in [15] was “inactive” each time. For the same compound, in assay [9], the result was inactive. Also, the Potency in assay [16] is 35.7 µM (active) and 31.7 µM (active).

As for `O=[N+]([O-])c1cc(C(F)(F)F)ccc1Cl`, the Potency entry in assay [1], in assay [2], in [3], in assay [4], in assay [5] and in assay [6] was “inactive” throughout. Moreover, the Potency result in [7], in assay [8], in assay [17], in [10], in [11] and in assay [12] was “inactive” in each case. Further, the Potency result in assay [13], in assay [14], in [15] and in assay [16] was “inactive” in each case. Besides, the compound was called inactive in [9].

For `CC(=O)OC[C@H]1O[C@@](COC(C)=O)(O[C@H]2O[C@H](COC(C)=O)[C@@H](OC(C)=O)[C@H](OC(C)=O)[C@H]2OC(C)=O)[C@@H](OC(C)=O)[C@@H]1OC(C)=O`, the Potency entry in assay [1], in [2], in assay [3], in assay [4], in assay [5] and in assay [6] was “inactive” each time. The Potency result in assay [7], in assay [8], in assay [17], in [10], in assay [11] and in assay [12] was “inactive” throughout. The Potency entry in assay [13], in [14], in [19], in assay [15] and in assay [16] was “inactive” in each case. In addition, the compound was classed as inactive in assay [9] and in assay [20]. The max activation in [18] is -1.94% (inactive).

As for `CN=C(NC#N)NCCSCc1nc[nH]c1C`, the Potency entry in assay [1], in assay [2], in [3], in [4], in [5] and in assay [6] was “inactive” each time. Also, the Potency entry in [7], in assay [8], in assay [17], in [10], in [11] and in assay [12] was “inactive” each time. Further, the Potency entry in assay [13] is “inactive”. Besides, the outcome in [9] was inactive. Further, the Potency was 31.4 µM (active) and 15.5 µM (active) in assay [15]; 22.2 µM (active) and 34.7 µM (active) in assay [16].

Regarding `Cc1cc(C)cc(O)c1`, the Potency result in [1], in assay [2], in [3], in assay [4], in [5] and in assay [6] was “inactive” throughout. Also, the Potency result in [7], in [8], in assay [12], in [14] and in assay [15] was “inactive” throughout. In assay [9], the call was inactive. Also, the Potency in [17] was 6.31 µM (active) and inactive; in assay [10], 12.2 µM (active) and inactive; in [11], 1.73 µM (active) and inactive; in [16] it was 40 µM (active) and 73.1 µM (active).

Turning to `NCCNCCNCCN`, the Potency result in assay [1], in [2], in assay [3], in assay [4], in assay [5] and in assay [6] was “inactive” in each case. Moreover, the Potency entry in assay [7], in [8], in [17], in assay [10], in [11] and in assay [12] was “inactive” throughout. For the same compound, in assay [13], the Potency entry is “inactive”. In addition, in [9], the compound was classed as inactive. The max activation in [18] is -2.83% (inactive).

With `CN1CCCC1=O`, the Potency entry in assay [1], in assay [2], in assay [3], in assay [4], in assay [5] and in assay [7] was “inactive” in each case. Also, the Potency result in assay [8], in assay [17], in assay [10], in assay [11], in [12] and in assay [13] was “inactive” in each case. In addition, the Potency result in assay [15] and in assay [16] was “inactive” in each case. The compound was called inactive in assay [9]. The Potency in assay [14] was 63.2 µM (active) and inactive.
